What all share (format): functional
Assay [1] has as its system Plasmodium falciparum. In words: GSK_TCMDC: Inhibition of Plasmodium falciparum 3D7 in whole red blood cells, using parasite LDH activity as an index of growth. Test compounds present at 2uM.
Assay [2] concerns Plasmodium falciparum. In words: GSK_TCMDC: Inhibition of Plasmodium falciparum Dd2 in whole red blood cells, using parasite LDH activity as an index of growth. Test compounds present at 2uM.
Assay [3] has as its system HepG2. Nature of the assay: GSK_TCMDC: Percent inhibition of human HepG2 cell line. Test compounds present at 10uM.

The text below walks through data of ChEMBL document CHEMBL1157539, “Thousands of chemical starting points for antimalarial lead identification” (Nature, 2010).

Turning to `O=C(/C=C/c1ccccc1O)N1CCC(CCN2CCC(c3c[nH]c4ccccc34)CC2)CC1`, the Inhibition (in general, the drop in the measured response relative to a control, in per cent) in assay [1] was 100%; in assay [2], 15%; in assay [3], 46%.
Taken in the same sequence, the figures for `C=CCOc1ccc(C2C(C(=O)OC)=C(C)NC3=C2C(=O)c2ccccc23)cc1OC` (centres undefined) were 82%, 65% and 0%.
Regarding `N#Cc1ccc(-c2ccc(C(=O)NCCCCN3CC=C(c4ccc5c(c4OCC4CC4)CCCC5)CC3)cc2)cc1`, the figures for the Inhibition in assay [1], in assay [2] and in assay [3] were 100%, 83% and 22%, respectively.
Take `O=C(c1ccco1)N1CCN(c2nc(-c3ccc(Cl)cc3)nc3ccccc23)CC1`: the Inhibition in assay [1] came to 96%; in assay [2] it was 91%; in assay [3] it was 13%.
For `CCN(CC)CCN(Cc1ccc(-c2ccc(C(F)(F)F)cc2)nc1)C(=O)Cn1cc(Cc2cnn(C)c2)c(=O)n2nc(-c3ccccc3)cc12.O=C(O)C(O)C(O)C(=O)O` the same measures were 97%, 95% and 35%.
With `COc1ccc(-c2cnc3ccc(NC4CCC(O)CC4)nn23)cn1` (centres undefined), the results for the Inhibition in assay [1], in assay [2] and in assay [3] were 98%, 73% and 54%, respectively.
For `NC1CCN(Cc2cccc(-c3ccc(-c4nc5ccccc5[nH]4)s3)c2)C1.O=C(O)C(F)(F)F` (centres undefined) the same measures were 100%, 62% and 36%.
Taken in the same sequence, the figures for `Cc1cc(F)ccc1-c1nc(NCCCNCCc2ccccc2)nc2c1ccc(=O)n2-c1c(F)cccc1F.O=C(O)C(F)(F)F` were 100%, 100% and 36%.
As for `COc1ccc(-c2onc(C(F)(F)F)c2-c2ccc(Br)cc2)c(O)c1`, the Inhibition in assay [1] came out at 99%; in assay [2], 77%; in assay [3], 7%.
On to `Fc1ccc(-c2cncc(Nc3ccncc3)n2)cc1`, for which the values for the Inhibition in assay [1], in assay [2] and in assay [3] were 88%, 11% and 8%, respectively.
For `CCCN(CC)CCOC(=O)c1ccccc1` the same measures were 99%, 1% and 2%.
In the case of `O=C(N1CCN(c2ccnc3cc4c(cc23)N(Cc2ccccc2)CC4)CC1)C(F)(F)F`, the Inhibition in assay [1] was 100%; in assay [2], 100%; in assay [3] it was 8%.
Take `CC(C)(C)c1ccc(CNC(=O)c2cc(CNC3CCC(N)CC3)ccc2O)cc1` (centres undefined): the Inhibition in assay [1] came to 94%; in assay [2], 1%; in assay [3] it was 1%.
As to `CCN1CCC(N(Cc2ccc(-c3ccc(C(F)(F)F)cc3)cc2)C(=O)Cn2c(CCc3cccc(F)c3F)cc(=O)c3ccccc32)C1.O=C(O)C(O)C(O)C(=O)O` (centres undefined), the figures for the Inhibition in assay [1], in assay [2] and in assay [3] were 93%, 84% and 43%, respectively.
Taken in the same sequence, the figures for `CCOc1cc(O)c(-c2nc(N)ncc2-c2ccc3c(c2)OCCO3)cc1CC` were 99%, 68% and 0%.
In the case of `O=C(NCC(CCCN1CCC(c2c[nH]c3ccccc23)CC1)c1ccccc1)Nc1ccc(Cl)c(Cl)c1` (centres undefined), the results for the Inhibition in assay [1], in assay [2] and in assay [3] were 100%, 64% and 38%, respectively.
Turning to `CC(Cc1ccc(NC(=O)c2ccc(CC(C)NCc3ccc(Cl)c(Cl)c3)cc2)cc1)NCCc1cccc(Cl)c1` (centres undefined), the Inhibition in assay [1] was 92%; in assay [2], 33%; in assay [3] it was 26%.
As for `CN(Cc1cccc(O)c1)C1CCN(c2cc(NC(=O)c3ccc(F)cc3)ccn2)CC1.O=C(O)C(F)(F)F`, the results for the Inhibition in assay [1], in assay [2] and in assay [3] were 94%, 9% and 24%, respectively.
For `CCOc1cc(Cc2cnc(N)nc2N)cc(OCC)c1OCC` the same measures were 97%, 0% and 0%.
With `CCc1sc(N2CCN(C)CC2)nc1C(=O)Nc1ccc(F)cc1C(F)(F)F.O=C(O)C(F)(F)F`, the values for the Inhibition in assay [1], in assay [2] and in assay [3] were 100%, 98% and 0%, respectively.
For `CCN(CC)CCCNC(=O)/C(=C/C=C/c1cc2cc(Cl)c(Cl)cc2[nH]1)OC.Cl` the same measures were 84%, 21% and 38%.
As for `Cl.O=C(/C=C/c1ccc(F)cc1)NC1CCC(CCN2CCc3ccc(-n4cccn4)cc3CC2)CC1` (centres undefined), the figures for the Inhibition in assay [1], in assay [2] and in assay [3] were 89%, 16% and 23%, respectively.
For `CCOC(=O)NC1=NC(=N)N(OCCCOc2cc(Cl)c(Cl)cc2Cl)C(C)(C)N1` the same measures were 97%, 94% and 63%.
For `Cc1cc(N[C@@H](Cc2ccccc2)C(=O)NC2CCCC2)nc(Nc2ccccc2)n1.O=C(O)C(F)(F)F` the same measures were 100%, 82% and 3%.
For `CN(C)CCCc1cc(NC(=O)Nc2cccc(Cl)c2Cl)ccc1I.Cl` the same measures were 100%, 45% and 12%.
Regarding `CCNC(=O)Nc1ccc(-c2ccc(-c3nc4cccc(C)c4[nH]3)s2)cc1`, the Inhibition in assay [1] was 96%; in assay [2], 13%; in assay [3], 18%.
Taken in the same sequence, the figures for `O=C(Cn1c(CCc2cccc(F)c2F)cc(=O)c2ccccc21)N(Cc1ccc(-c2ccc(C(F)(F)F)cc2)cc1)C1CCN(CCO)CC1.O=C(O)C(O)C(O)C(=O)O` were 91%, 84% and 82%.
For `Cc1nnsc1C(=O)Nc1cccc(-c2ccc(-c3nc4cc(C(F)(F)F)ccc4[nH]3)cc2)c1` the same measures were 99%, 97% and 62%.
